Experimental data reported in PubChem BioAssay (Tox21).
Several values for one entry are separate records, joined by “and”; a condition that tells them apart may be missing. Equal values may be shown once. Inconclusive results are not listed. Activity calls are given as the source filed them. Unless noted, calls come from the whole dose curve; as a rule, active = well fitted curve in the direction sought with a large enough effect in the repeat runs; inconclusive = weak or mixed curves; inactive = no such curve, though single readings can be large; an effect the other way counts as inactive or inconclusive.

What was measured:
[1] = target: Luciferin 4-monooxygenase (Photinus pyralis) (UniProt P08659); assay: qHTS assay to identify small molecule inhibitors of firefly luciferase (AID 1224835); note: nearly all actives have a fitted effect of over 25% in size; note: potency is the fitted concentration of half-maximal effect
Sequence of Luciferin 4-monooxygenase (Photinus pyralis) (P08659 whole entry, looked up): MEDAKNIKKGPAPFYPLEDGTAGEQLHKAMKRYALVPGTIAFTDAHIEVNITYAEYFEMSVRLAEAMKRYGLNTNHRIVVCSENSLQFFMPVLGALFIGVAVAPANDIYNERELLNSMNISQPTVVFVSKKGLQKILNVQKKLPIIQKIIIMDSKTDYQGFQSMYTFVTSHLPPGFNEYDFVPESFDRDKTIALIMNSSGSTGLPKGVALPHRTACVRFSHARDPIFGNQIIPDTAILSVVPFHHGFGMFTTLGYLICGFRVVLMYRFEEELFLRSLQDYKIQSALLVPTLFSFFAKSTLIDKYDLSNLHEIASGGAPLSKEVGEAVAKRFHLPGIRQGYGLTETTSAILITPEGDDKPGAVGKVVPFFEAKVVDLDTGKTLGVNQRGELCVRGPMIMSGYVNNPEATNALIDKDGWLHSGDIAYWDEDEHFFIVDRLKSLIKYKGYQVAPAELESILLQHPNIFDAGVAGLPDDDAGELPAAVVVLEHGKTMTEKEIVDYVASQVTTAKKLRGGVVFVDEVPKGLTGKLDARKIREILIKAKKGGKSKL
Method in brief: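 Quantitative HTS format; KM concentrations of both substrates. Purified P. pyralis FLuc activity quantified from luminescence images.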

[2] = qHTS assay to identify small molecule agonists of the constitutive androstane receptor (CAR) signaling pathway - cell viability counter screen (AID 1224836); note: nearly all actives have a fitted effect of over 45% in size
Method in brief: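 Viability read-out: CellTiter-Fluor fluorescence after 23 h compound exposure at 37 C/5% CO2 in double-stable HepG2-CYP2B6-hCAR cells, with PK11195 present at 0.75 uM final; compounds tested in 15-point titration.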

[3] = qHTS assay to identify small molecule antagonists of the constitutive androstane receptor (CAR) signaling pathway - cell viability counter screen (AID 1224837); note: nearly all actives have a fitted effect of over 45% in size
Method in brief: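 Read-out: CellTiter-Fluor fluorescence after 23 hr at 37 C/5% CO2. Cells: HepG2 double-stable for hCAR and CYP2B6-2.2kb. Compounds tested at 15 concentrations in the presence of CITCO, final concentration 50 nM.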

[4] = target: Nuclear receptor subfamily 1 group I member 3 (Homo sapiens) (UniProt Q14994); assay: qHTS assay to identify small molecule antagonists of the constitutive androstane receptor (CAR) signaling pathway (AID 1224838);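 note: HepG2 cells stably expressing hCAR with CYP2B6 luciferase reporter stimulated by CITCO; nearly all actives have a fitted effect of over 40% in size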
Sequence of Nuclear receptor subfamily 1 group I member 3 (Homo sapiens) (Q14994 whole entry, looked up): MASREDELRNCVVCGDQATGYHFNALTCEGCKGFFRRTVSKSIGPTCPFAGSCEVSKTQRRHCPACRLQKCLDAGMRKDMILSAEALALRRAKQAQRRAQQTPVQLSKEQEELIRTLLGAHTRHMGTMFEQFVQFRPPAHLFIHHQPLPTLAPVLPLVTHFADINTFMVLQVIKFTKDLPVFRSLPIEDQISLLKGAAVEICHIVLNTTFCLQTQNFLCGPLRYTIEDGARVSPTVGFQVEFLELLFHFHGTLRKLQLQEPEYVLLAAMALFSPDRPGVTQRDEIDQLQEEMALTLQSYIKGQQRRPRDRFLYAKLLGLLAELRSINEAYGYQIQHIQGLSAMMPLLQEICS
Method in brief: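 Read-out: ONE-Glo luciferase luminescence after 30 min at room temperature. HepG2-CYP2B6-hCAR double-stable cells, compounds in 15-point titration plus 50 nM CITCO final, 24 h at 37 C/5% CO2.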

[5] = target: Nuclear receptor subfamily 1 group I member 3 (Homo sapiens) (UniProt Q14994); assay: qHTS assay to identify small molecule agonists of the constitutive androstane receptor (CAR) signaling pathway (AID 1224839); note: nearly all actives have a fitted effect of over 15% in size; note: potency is the fitted concentration of half-maximal effect;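 for activation: HepG2 cells stably carrying human CAR and a CYP2B6 luciferase reporter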
Method in brief: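 Luminescence read-out (ONE-Glo, 30 min, room temperature) from double-stable HepG2-CYP2B6-hCAR cells exposed 24 h to 15-point compound series in presence of 0.75 uM PK11195 final.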

[6] = qHTS assay to identify small molecule antagonists of the estrogen related receptor signaling pathway with the pleiotropic PPARgamma coactivator (PGC) from Tox21 10K library - cell viability counter screen (AID 1224840; active = well fitted cell-killing curve with a large enough effect in the repeat runs, not every such curve was filed as active; note: nearly all actives have a fitted effect of over 40% in size)
Method in brief: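 Fluorescence read-out of CellTiter-Fluor viability reagent, added after cells had been exposed to compound in DMSO for 17.5 h at 37 C; 30 min development at 37 C/5% CO2. Cells: PGC/ERR line, 2,000/well.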

[7] = qHTS assay to identify small molecule agonists of the hypoxia (HIF-1) signaling pathway - cell viability counter screen (AID 1224844; calls by dose curve; note: nearly all actives have a fitted effect of over 50% in size; note: potency is the fitted concentration of half-maximal effect)
Method in brief: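 CellTiter-Glo luminescence read-out, 30 min RT, taken in the same wells as the beta-lactamase HRE reporter assay; HRE-bla ME-180 cells, 0.5% dialyzed FBS, 17 hr compound treatment at 37C, 5% CO2.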

[8] = qHTS assay to identify small molecule agonists of the hypoxia (HIF-1) signaling pathway (AID 1224846; active = well fitted activation curve with a large enough effect in the signal ratio in the repeat runs, not every such curve was filed as active; the % refers to the signal ratio)
Method in brief: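 Beta-lactamase FRET read-out (CCF4-AM substrate) from ME-180 cells carrying an HRE-driven bla reporter, after 17 hrs compound exposure at 37C/5% CO2. Cells were seeded at 2,000 per well in 0.5% dialyzed FBS medium and preincubated 5 hrs.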

[9] = qHTS RealTime-Glo MT Cell Viability Assay in HepG2 cells - 24 hour (AID 1224867); note: nearly all actives have a fitted effect of over 50% in size; note: potency is the fitted concentration of half-maximal effect
Method in brief: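 HepG2 cells were seeded at 600 cells/well together with NanoLuc luciferase and a cell-permeant prosubstrate, preincubated 5 h at 37 C/5% CO2, then pin-dosed with compounds in DMSO. Nonlytic luminescence from viable cells was read at each time point.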

[10] = qHTS RealTime-Glo MT Cell Viability Assay in HEK293 cells - 32 hour (AID 1224868); note: nearly all actives have a fitted effect of over 50% in size; note: potency is the fitted concentration of half-maximal effect
Method in brief: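 HEK293 cells were seeded at 600 cells/well together with NanoLuc luciferase and cell-permeant prosubstrate, preincubated 5 h at 37 C/5% CO2, then given compound in DMSO by pintool. Luminescence from viable-cell prosubstrate reduction was read repeatedly over 40 h.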

[11] = A CellTox Green Cytotoxicity Assay to monitor cytotoxicity in HEK293 cells - 0 hour (AID 1224869); note: nearly all actives have a fitted effect of over 50% in size
Method in brief: (§1)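 Read-out: fluorescence of a cell-impermeant cyanine dye staining DNA of dead cells, proportional to cytotoxicity. HEK293, 600 cells/well with reagent, compound (23 nL DMSO) added after 5 h; reads at 0, 8, 16, 24, 32, 40 h.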

[12] = qHTS RealTime-Glo MT Cell Viability Assay in HepG2 cells - 40 hour (AID 1224870); note: nearly all actives have a fitted effect of over 50% in size
Method in brief: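 HepG2 cells mixed with RealTime-Glo MT reagents (NanoLuc plus cell-permeant prosubstrate) were seeded at 600 cells/well, incubated 5 h at 37 C/5% CO2, then pinned with compounds in DMSO; nonlytic luminescence tracked viability during 40 h treatment.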

[13] = A CellTox Green Cytotoxicity Assay to monitor cytotoxicity in HEK293 cells - 40 hour (AID 1224871); note: nearly all actives have a fitted effect of over 45% in size; note: potency is the fitted concentration of half-maximal effect
Method in brief: as §1

[14] = target: Thyrotropin receptor (Homo sapiens) (UniProt P16473); assay: qHTS assay to identify small molecule agonists of the thyroid stimulating hormone receptor (TSHR) signaling pathway (AID 1224843; calls by dose curve; note: nearly all actives have a fitted effect of over 45% in size; note: potency is the fitted concentration of half-maximal effect)
Sequence of Thyrotropin receptor (Homo sapiens) (P16473 whole entry, looked up): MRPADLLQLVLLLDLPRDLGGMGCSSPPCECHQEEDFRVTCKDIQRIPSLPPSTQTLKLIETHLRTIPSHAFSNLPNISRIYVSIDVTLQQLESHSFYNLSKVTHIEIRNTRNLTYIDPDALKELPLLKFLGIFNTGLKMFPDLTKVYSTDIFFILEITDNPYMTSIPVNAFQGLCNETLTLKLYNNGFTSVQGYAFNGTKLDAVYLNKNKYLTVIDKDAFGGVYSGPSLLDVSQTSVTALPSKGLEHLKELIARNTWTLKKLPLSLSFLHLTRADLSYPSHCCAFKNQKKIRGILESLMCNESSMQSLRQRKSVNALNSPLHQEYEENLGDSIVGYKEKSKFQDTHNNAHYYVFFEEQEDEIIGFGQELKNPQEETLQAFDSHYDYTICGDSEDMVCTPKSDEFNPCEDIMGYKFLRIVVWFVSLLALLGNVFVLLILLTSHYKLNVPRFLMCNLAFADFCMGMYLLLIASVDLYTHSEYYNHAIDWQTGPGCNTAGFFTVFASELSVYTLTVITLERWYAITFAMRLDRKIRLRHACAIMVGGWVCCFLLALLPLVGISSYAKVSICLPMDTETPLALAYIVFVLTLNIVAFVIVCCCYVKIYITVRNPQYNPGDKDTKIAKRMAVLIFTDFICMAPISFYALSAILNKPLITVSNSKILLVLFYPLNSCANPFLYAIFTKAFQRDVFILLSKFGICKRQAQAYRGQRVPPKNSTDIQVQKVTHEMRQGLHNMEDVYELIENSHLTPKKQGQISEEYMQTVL
Method in brief: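 Compounds are titrated over 15 concentrations, in triplicate, onto TSHR-HEK293 cells seeded at 800/well. Plates sit 30 min at room temperature before cAMP-d2 and anti-cAMP cryptate are added; signal is read after a further hour.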

[15] = qHTS assay to identify small molecule agonists of H2AX - cell viability counter screen (AID 1224847; calls by dose curve; note: nearly all actives have a fitted effect of over 30% in size; note: potency is the fitted concentration of half-maximal effect)
Method in brief: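 CHO-K1 wt, 1000 cells/well, o/n 37C; cpds 15 conc, 3 h 37C, 0.76% DMSO; CellTiter-Glo, 30 min RT, luminescence.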

[16] = qHTS assay to identify small molecule agonists of H2AX (AID 1224845; active = well fitted activation curve with a large enough effect in the signal ratio in the repeat runs, not every such curve was filed as active; the % refers to the signal ratio)
Method in brief: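 Wild-type CHO-K1 cells plated overnight, then exposed 3 hr at 37C to compounds at 15 concentrations (0.76% DMSO). Lysed, then HTRF anti-pH2AX(S139)-cryptate/anti-H2AX-d2 detection after 24 hr at room temperature; emissions 665 and 620 nm.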

[17] = qHTS assay to identify small molecule antagonists of the estrogen related receptor signaling pathway with the pleiotropic PPARgamma coactivator (PGC) from Tox21 10K library (AID 1224841; call rule not given here)
Method in brief: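 Luminescence read-out (One-Glo luciferase reagent, 30 min at room temperature) from PGC/ERR cells exposed to DMSO-dissolved test compounds for 18 h at 37 C; cells, 2,000 per well, had been preincubated 6 h before compound transfer.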

[18] = qHTS assay to identify small molecule agonists of the estrogen related receptor signaling pathway with the pleiotropic PPARgamma coactivator (PGC) from Tox21 10K library (AID 1224842); note: nearly all actives have a fitted effect of over 15% in size
Method in brief: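 PGC/ERR reporter cells (NTP line) were seeded 2,000 per well, rested 6 h at 37 C/5% CO2, then pin-dosed with compounds in DMSO for 18 h at 37 C; luciferase read by One-Glo luminescence after 30 min at room temperature.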

[19] = qHTS assay to identify small molecule antagonists of the estrogen related receptor (ERR) signaling pathway from Tox21 library (AID 1224848); note: nearly all actives have a fitted effect of over 50% in size
Method in brief: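 First, 2,000 ERR cells per well were plated and held 6 h at 37 C/5% CO2. Next, compounds in DMSO were pinned in and left 18 h at 37 C. Finally, ONE-Glo was added and luminescence read after 30 min at room temperature.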

[20] = qHTS assay to identify small molecule agonists of the estrogen related receptor (ERR) signaling pathway from Tox21 library (AID 1224849; calls by dose curve; note: nearly all actives have a fitted effect of over 15% in size); settings: ERR reporter cell line, ONE-Glo luciferase, 18 h; at 92.4 µM (top of the series) unless noted
Method in brief: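 Luminescence readout (ONE-Glo, 30 min RT) after 18 h compound exposure at 37 C of NTP-supplied ERR reporter cells; cells were plated 6 h before compound addition by pin tool.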
% is set by controls: 0 for no effect and ±100 for the full control effect.

CCOP(=O)(Sc1ccccc1)Sc1ccccc1
inactive: Potency [1] | Potency [2] | Potency [3] | Potency [4] | Potency [6] | Potency [7] | Potency [8] | Potency [9] | Potency [10] | Potency [11] | Potency [12] | Potency [13]
active: Potency [5] 21.7 µM

O=C(Cl)c1ccccc1F
inactive: Potency [1] | Potency [2] | Potency [3] | Potency [4] | Potency [5] | Potency [6] | Potency [14] | Potency [7] | Potency [8] | Potency [15] | Potency [9] | Potency [10] | Potency [11] | Potency [12]

O=[N+]([O-])c1cccc2cccc([N+](=O)[O-])c12
inactive: Potency [1] | Potency [2] | Potency [3] | Potency [4] | Potency [6] | Potency [7] | Potency [8] | Potency [15] | Potency [9] | Potency [11] | Potency [12] | Potency [13]
active: Potency [5] 54.7 µM

ClC1=C(Cl)[C@]2(Cl)[C@H]3[C@H]([C@@H]4C=C[C@H]3C4)[C@@]1(Cl)C2(Cl)Cl
inactive: Potency [1] | Potency [2] | Potency [3] | Potency [4] | Potency [6] | Potency [11] | Potency [12]
active: Potency [5] 13.7 µM | Potency [14] 19.3 µM and 13.7 µM | Potency [7] 43.6 µM | Potency [15] 89.8 µM | Potency [9] 54.9 µM | Potency [10] 48.9 µM and 49 µM | Potency [13] 54.9 µM and 49 µM

CCC1(CC)C(=O)N=C(O)NC1=O
inactive: Potency [1] | Potency [2] | Potency [3] | Potency [4] | Potency [5] | Potency [6] | Potency [7] | Potency [16] | Potency [8] | Potency [15] | Potency [9] | Potency [10] | Potency [11] | Potency [12] | Potency [13]

O=C(CCCCl)c1ccc(F)cc1
active: Potency [1] 15.5 µM
inactive: Potency [2] | Potency [3] | Potency [4] | Potency [6] | Potency [17] | Potency [18] | Potency [14] | Potency [7] | Potency [8] | Potency [15] | Potency [19] | activity change, positive = activation [20] 7.87% [at 42.5 µM] | Potency [9] | Potency [11] | Potency [12] | Potency [13]

Nc1nc(N)nc(Cl)n1
inactive: Potency [1] | Potency [2] | Potency [3] | Potency [4] | Potency [5] | Potency [6] | Potency [14] | Potency [7] | Potency [8] | Potency [15] | Potency [9] | Potency [10] | Potency [11] | Potency [12] | Potency [13]

O=C(N[C@@H]1N=C(c2ccccc2F)c2cccc3c2N(CC3)C1=O)c1cc2ccccc2[nH]1
inactive: Potency [2] | Potency [3] | Potency [4] | Potency [6] | Potency [14] | Potency [7] | Potency [15] | Potency [10]
active: Potency [1] 9.77 µM | Potency [5] 2.98 µM | Potency [13] 6.01 µM
